Y pestis TopoI = Y. pestis Topo-I inhibition via cleavage products | Y. pestis Topo-I cleavage product accumulation, plate reader | activity, % at 10 µM | hit rate 0.064% among 360,000 | AID 504884; in the data active means activity above about 50%, passing the limit was not always enough
PfHsp40 yeast = rescue of PfHsp40-mediated yeast toxicity; AID 504582; S. cerevisiae expressing PfHsp40, growth rescue, ATP luminescence; growth rescue, % at 12.5 µM; hit rate 0.68% among 340,000; in the data active means growth rescue above about 28%, passing the limit was not always enough;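 further: yeast W303a lacking pdr1 and pdr3 grown in galactose medium; growth measured after three days at 30 °C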
FadD28 binding = blocks FadD28 binding to the bisubstrate probe; hit rate 0.22% among 360,000; inhibition, % at 12.5 µM; fluorescence polarization; AID 588549; in the data active means inhibition above about 8.5%, passing the limit was not always enough
Mtb BioA inh = inhibitors of Mycobacterium tuberculosis BioA enzyme; purified M. tuberculosis BioA enzyme, plate reader; inhibition, % at 9.99 µM; hit rate 0.096% among 360,000; AID 602481; in the data active means inhibition above about 40%
PrP 5UTR inh = suppresses PrP 5' UTR mRNA reporter expression; AID 488862; inhibition, % (no concentration beside the values); cell-based PrP 5' UTR mRNA reporter, plate reader; hit rate 0.35% among 340,000; in the data active means inhibition above about 52%; further: 0 = median of the neutral control wells
* marks the source's active call; other numbers are inactive results; i = inactive; nt = no result given. Only some compounds are listed: those with a hit (about 1.1% of all), similar ones and a draw of the others.

SMILES	Y pestis TopoI	PfHsp40 yeast	FadD28 binding	Mtb BioA inh	PrP 5UTR inh
CC(=O)c1cccc(NC(=O)NC2CCCCCCC2)c1	7.1	-0.9	15.0*	-1.0	-20.7
CCC1NC(=O)c2cc(S(N)(=O)=O)c(Cl)cc2N1 (configuration not stated)	0.4	-0.7	-0.2	-0.4	-3.5
O=C(Nc1cccc(F)c1)N1C[C@@H]2[C@H](c3ccccc31)[C@@H](CO)N2C(=O)c1ccccc1F	nt	nt	nt	5.4	nt
O=C(Cn1c(=O)oc2cc(S(=O)(=O)N3CCCC3)ccc21)Nc1cccc(C(F)(F)F)c1	-0.6	0.5	10.6*	2.0	-6.6
COCCCNC(=S)NC1CC2CCC(C1)N2Cc1ccccc1 (configuration not stated)	2.4	34.8*	-1.2	nt	-7.0
CCc1ccc(NC(=O)COC(=O)/C=C/c2c(C)nn(C3CCS(=O)(=O)C3)c2Cl)cc1 (configuration not stated)	1.1	59.3*	-1.9	nt	-18.9
C[C@H]1CN([C@@H](C)CO)S(=O)(=O)c2ccc(-c3cccc(F)c3)cc2O[C@H]1CN(C)C(=O)C1CC1	nt	nt	nt	9.2	nt
C[C@@]12C(=O)Nc3ccc(Cl)cc3C(=O)N1[C@H]1c3cc(Cl)ccc3OC[C@@H]1[C@@H]2c1ccccc1	2.0	-0.8	-0.3	-2.3	-5.3
Cc1[nH]n(-c2ccccc2)c(=O)c1/C=N/Nc1nncc(-c2ccccc2)n1	-3.6	262.1*	-1.0	5.2	41.3
O=C(C[C@@H]1CC[C@@H](NC(=O)Nc2ccc(C(F)(F)F)cc2)[C@H](CO)O1)NCCN1CCCC1	nt	nt	nt	0.2	nt
CCNC(=O)C[C@H]1CC[C@@H]2[C@@H](COc3ccc(NC(=O)c4ccc(F)cc4)cc3C(=O)N2C)O1	nt	nt	nt	0.3	nt
C[C@H](CO)N1C[C@H](C)[C@@H](CN(C)Cc2ccc(Oc3ccccc3)cc2)Oc2c(NS(C)(=O)=O)cccc2C1=O	nt	nt	nt	-2.5	nt
O=C(Nc1ncc([N+](=O)[O-])s1)c1ccc2c(c1)OCO2	-2.2	-3.7	-1.2	2.4	68.9*
C[C@H](O)C#Cc1ccc2c(c1)O[C@H](CN(C)C(=O)c1ccccc1)[C@H](C)CN([C@H](C)CO)S2(=O)=O	nt	nt	nt	0.9	nt
CC(=O)Nc1cccc(-c2cc(-c3c(Cl)cccc3Cl)no2)c1	2.8	356.9*	-4.1	nt	-0.1
CC1CCN(S(=O)(=O)c2ccc(C(=O)Nc3nnc(C4CC4)o3)cc2)CC1	-2.9	58.0*	-3.3	-1.5	-8.0
Cc1nc2ccccc2c2oc(C(=O)NC3CC3)cc12	-1.1	-0.2	1.0	1.0	15.3
NC(=O)c1cc([N+](=O)[O-])ccc1Nc1ccccc1	5.7	48.3*	-0.3	0.9	-8.3
C=CCn1c2ccccc2c(=O)c2cc(C#Cc3ccccn3)ccc21	1.6	28.7*	-10.5	-0.6	-55.3
COc1cc(-c2cc(-c3ccccc3)nc(SCC(=O)Nc3nccs3)c2C#N)cc(OC)c1OC	1.9	-0.9	-0.1	-0.7	-9.7
CC(C)NC(=O)Nc1ccc2c(c1)CC(=O)N([C@@H](C)CO)C[C@H](C)[C@H](CN(C)C(=O)Nc1ccc(F)cc1)O2	nt	nt	nt	0.7	nt
C[C@H]1COC2=C1C(=O)C(=O)c1c2ccc2c1CCCC2(C)C	-2.4	71.8*	5.7	2.2	-37.9
CC(C)(C)c1cc(NCc2ccccn2)n2ncc(-c3ccc(Cl)cc3)c2n1	-7.9	-1.2	2.0	-0.4	-2.2
O=C(O)C1CCCCC1C(=O)Nc1ccc(S(=O)(=O)N2CCCC2)cc1 (configuration not stated)	3.5	116.0*	-0.4	-1.0	-9.2
C[C@@H]1CCCCO[C@@H](CN(C)Cc2ccncc2)[C@H](C)CN([C@@H](C)CO)C(=O)c2cc(NS(=O)(=O)c3cccs3)ccc2O1	nt	nt	nt	2.9	nt
SMILES	Y pestis TopoI	PfHsp40 yeast	FadD28 binding	Mtb BioA inh	PrP 5UTR inh
CN(C)CCCNc1cc(C(C)(C)C)nc2c(-c3ccc(Cl)cc3)cnn12	-6.6	43.7*	-4.5	0.8	-5.3
CCC(=O)N1[C@H](CO)[C@@H]2c3ccccc3N(C(=O)Nc3ccccc3Cl)C[C@@H]21	nt	nt	nt	3.9	nt
COc1cc(/C=N\NC(=O)C2COc3ccccc3O2)cc(OC)c1O (configuration not stated)	-0.6	-1.6	-3.1	-0.1	-6.8
O=S(=O)(/C=C/c1ccccc1)NC1CCCCCC1	15.7	63.4*	0.2	nt	-37.5
CC1CCCCN1C(=O)c1cccc(NC2=C(Cl)C(=O)N(Cc3ccccc3)C2=O)c1 (configuration not stated)	25.9	30.9*	-0.4	-1.8	-20.2
COC(=O)C[C@H]1C=C[C@H](NS(=O)(=O)c2ccccc2F)[C@H](CO)O1	nt	nt	nt	3.9	nt
Cc1ccc(-n2[nH]c(C)c(/C=N/NC(=O)c3ccc(O)cc3O)c2=O)cc1	3.3	76.5*	0.1	1.3	-0.7
C[n+]1c2cc(N)ccc2cc2ccc(N)cc21	-17.7	228.1*	1.4	i	-24.9
CCC(=O)Nc1ccc2c(c1)C(=O)N(C)C[C@@H](OC)[C@@H](C)CN(Cc1cccnc1)[C@H](C)CO2	nt	nt	nt	-1.8	nt
O=C(Nc1nncs1)c1cc2c(s1)CCC2	0.9	-0.5	-4.0	nt	-3.5
COc1ccc(-c2csc(NC(=O)c3ccccc3Br)c2C(=O)O)cc1	1.1	57.8*	-11.4	1.4	-16.9
O=C1C(=Cc2ccco2)CCC1=Cc1ccco1	-7.2	7.7	12.7*	-1.1	-7.8
Cc1ccc(CSc2nnc(-c3ccncc3)n2CC2CCCO2)cc1 (configuration not stated)	-1.4	53.7*	-2.5	nt	-28.5
Cc1cccc(O)c1C	-2.2	-0.4	1.6	-3.1	-12.5
Cc1noc(C)c1NC(=O)Nc1ccc2c(c1)CC(=O)N([C@@H](C)CO)C[C@H](C)[C@H](CN(C)C(=O)Nc1ccc3c(c1)OCO3)O2	nt	nt	nt	-4.9	nt
CC(=O)NC(c1ccc2ccccc2c1)c1ccc2cccnc2c1O (configuration not stated)	-4.0	85.0*	0.2	-1.5	40.8
CC=Cc1ccc2n(c1=O)C[C@H]1[C@H](CO)[C@@H](C(=O)N[C@H](C)c3ccccc3)[C@@H]2N1CC1CC1 (mixture of isomers)	nt	nt	nt	-0.4	nt
COc1ccc(/C=N/NC(=O)c2[nH]c3ccc(Br)cc3c2-c2ccccc2)c(C(=O)O)c1OC	8.2	-0.8	-9.3	2.0	-23.5
COc1ccc(OC2C(=O)N(Cc3ccc(F)cc3)C2c2cc(OC)c(OC)c(OC)c2)cc1 (configuration not stated)	-3.1	0.7	-2.9	nt	-27.6
Cc1ccccc1/C=C1\SC(=S)N(/N=C/c2cc([N+](=O)[O-])ccc2O)C1=O	4.9	229.1*	1.0	-0.5	-19.0
Cc1ccc(S(=O)(=O)c2ccc([N+](=O)[O-])cn2)cc1	-0.6	163.7*	-0.3	0.1	-1.7
Cc1ccc(OCC(=O)N/N=C\c2c(C)[nH]n(-c3ccccc3)c2=O)c([N+](=O)[O-])c1	-10.3	154.8*	-3.3	0.3	-5.8

Assay outcomes from PubChem BioAssay.
